# Measured values as given in the supplement of paper PMC6089552.
# The whole screen tested about 3,200 compounds, of which about 300 (9.4%) showed activity. Many of the other results were omitted from the sample, so actives are more common in it than they were. A number with no mark means an inactive call.
# Test system: A673/TR/shEF
# Assay: cell viability (LOESS-normalised, relative to median of negative controls) (log2 ratio); higher = more viable cells (less compound effect), active = hit call of the paper (over 3 MAD below the median)
# Settings: treatment time: 72 h
# Summary of the method: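 Doxycycline, present or absent from 24 h before compounds, was used to induce EWS-FLI1 shRNA knockdown in A673/TR/shEF Ewing sarcoma cells at 1,500 per well in 384-well plates. Cells then received library compounds at two or more concentrations, or DMSO controls, for three days. Viability was measured by CellTiter-Glo luminescence on an Envision reader, and per-plate LOESS correction, division by the negative-control median and log2 transformation followed.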
# [1] = 0.103 µM, library screen: screen3, EWS-FLI1 expression: high (no doxycycline)
# [2] = 0.103 µM, library screen: screen3, EWS-FLI1 expression: low (doxycycline-induced shRNA knockdown)
# [3] = 0.25 µM, library screen: screen1, EWS-FLI1 expression: high (no doxycycline)
# [4] = 0.25 µM, library screen: screen1, EWS-FLI1 expression: low (doxycycline-induced shRNA knockdown)
# [5] = 0.308 µM, library screen: screen3, EWS-FLI1 expression: high (no doxycycline)
# [6] = 0.308 µM, library screen: screen3, EWS-FLI1 expression: low (doxycycline-induced shRNA knockdown)
# [7] = 0.926 µM, library screen: screen3, EWS-FLI1 expression: high (no doxycycline)
# [8] = 0.926 µM, library screen: screen3, EWS-FLI1 expression: low (doxycycline-induced shRNA knockdown)
# [9] = 2.5 µM, library screen: screen1, EWS-FLI1 expression: high (no doxycycline)
# [10] = 2.5 µM, library screen: screen1, EWS-FLI1 expression: low (doxycycline-induced shRNA knockdown)
# [11] = 2.8 µM, library screen: screen3, EWS-FLI1 expression: high (no doxycycline)
# [12] = 2.8 µM, library screen: screen3, EWS-FLI1 expression: low (doxycycline-induced shRNA knockdown)
# [13] = 8.3 µM, library screen: screen3, EWS-FLI1 expression: high (no doxycycline)
# [14] = 8.3 µM, library screen: screen3, EWS-FLI1 expression: low (doxycycline-induced shRNA knockdown)
# [15] = 25 µM, library screen: screen3, EWS-FLI1 expression: high (no doxycycline)
# [16] = 25 µM, library screen: screen3, EWS-FLI1 expression: low (doxycycline-induced shRNA knockdown)
# [17] = 0.25 µM, library screen: screen2, EWS-FLI1 expression: high (no doxycycline)
# [18] = 0.25 µM, library screen: screen2, EWS-FLI1 expression: low (doxycycline-induced shRNA knockdown)
# [19] = 2.5 µM, library screen: screen2, EWS-FLI1 expression: high (no doxycycline)
# [20] = 2.5 µM, library screen: screen2, EWS-FLI1 expression: low (doxycycline-induced shRNA knockdown)
smiles,measurement,setting,value
CN1[C@@H]2CC[C@H]1CC(OC(=O)C(CO)c1ccccc1)C2 (stereo not given in full),cell viability (log2),[1],-0.0138
same,cell viability (log2),[2],0.0399
same,cell viability (log2),[3],0.0603
same,cell viability (log2),[4],0.0968
same,cell viability (log2),[5],-0.021
same,cell viability (log2),[6],-0.00749
same,cell viability (log2),[7],-0.0329
same,cell viability (log2),[8],0.092
same,cell viability (log2),[9],0.15
same,cell viability (log2),[10],0.157
same,cell viability (log2),[11],-0.023
same,cell viability (log2),[12],-0.00135
same,cell viability (log2),[13],-0.0414
same,cell viability (log2),[14],-0.0331
same,cell viability (log2),[15],-0.025
same,cell viability (log2),[16],0.0734
NCCc1ccc(O)cc1,cell viability (log2),[3],0.0239
same,cell viability (log2),[4],0.0662
same,cell viability (log2),[17],0.157
same,cell viability (log2),[18],0.123
same,cell viability (log2),[9],0.134
same,cell viability (log2),[10],0.0729
same,cell viability (log2),[19],0.116
same,cell viability (log2),[20],0.0531
COc1cc(CCN)ccc1O,cell viability (log2),[17],0.212
same,cell viability (log2),[18],0.0815
same,cell viability (log2),[19],0.12
same,cell viability (log2),[20],0.0385
NCCc1ccc(S(=O)(=O)F)cc1,cell viability (log2),[17],-0.0889 (active)
same,cell viability (log2),[18],0.067
same,cell viability (log2),[19],-0.0377
same,cell viability (log2),[20],0.0161
COc1ccc2c(c1O)-c1c3c(cc4c1[C@H](C2)N(C)CC4)OCO3,cell viability (log2),[17],0.104
same,cell viability (log2),[18],0.0658
same,cell viability (log2),[19],0.0733
same,cell viability (log2),[20],0.132
COc1cc([C@@H]2c3cc4c(cc3[C@H](OC(C)=O)[C@H]3COC(=O)[C@H]23)OCO4)cc(OC)c1OC,cell viability (log2),[3],-3.77 (active)
same,cell viability (log2),[4],-0.983 (active)
same,cell viability (log2),[9],-3.58 (active)
same,cell viability (log2),[10],-1.13 (active)
COc1ccc2c(c1OC)C(=O)O[C@H]2[C@@H]1c2cc3c(cc2CCN1C)OCO3,cell viability (log2),[17],0.0965
same,cell viability (log2),[18],0.0835
same,cell viability (log2),[19],0.18
same,cell viability (log2),[20],0.113
COc1cc([C@@H]2c3cc4c(c(O)c3C[C@H]3COC(=O)[C@@H]32)OCO4)cc(OC)c1OC,cell viability (log2),[3],0.0843
same,cell viability (log2),[4],0.0231
same,cell viability (log2),[9],-3 (active)
same,cell viability (log2),[10],-0.852 (active)
COc1cc([C@@H]2c3cc4c(cc3[C@H](O)[C@H]3COC(=O)[C@H]23)OCO4)cc(OC)c1OC,cell viability (log2),"0.025 µM, library screen: screen2, EWS-FLI1 expression: high (no doxycycline)",0.106
same,cell viability (log2),"0.025 µM, library screen: screen2, EWS-FLI1 expression: low (doxycycline-induced shRNA knockdown)",0.109
same,cell viability (log2),[3],-3.56 (active)
same,cell viability (log2),[4],-1.09 (active)
same,cell viability (log2),[17],0.0134
same,cell viability (log2),[18],0.0379
same,cell viability (log2),[9],-4.23 (active)
same,cell viability (log2),[10],-0.986 (active)
same,cell viability (log2),[19],-1.33 (active)
same,cell viability (log2),[20],-0.175 (active)
same,cell viability (log2),"25 µM, library screen: screen2, EWS-FLI1 expression: high (no doxycycline)",-2.9 (active)
same,cell viability (log2),"25 µM, library screen: screen2, EWS-FLI1 expression: low (doxycycline-induced shRNA knockdown)",-0.496 (active)
COc1ccc2c(c1OC)C(=O)O[C@H]2[C@H]1c2cc3c(cc2CCN1C)OCO3,cell viability (log2),[3],0.11
same,cell viability (log2),[4],0.0969
same,cell viability (log2),[9],-0.0012
same,cell viability (log2),[10],0.0503
COc1cc([C@@H]2c3cc4c(cc3[C@H](O)[C@H]3COC(=O)[C@@H]23)OCO4)cc(OC)c1OC,cell viability (log2),[3],0.0302
same,cell viability (log2),[4],0.00961
same,cell viability (log2),[9],-2.1 (active)
same,cell viability (log2),[10],-0.572 (active)
CCCN(CCC)[C@@H]1CCc2c(F)ccc(O)c2C1,cell viability (log2),[17],0.13
same,cell viability (log2),[18],0.0763
same,cell viability (log2),[19],0.181
same,cell viability (log2),[20],0.101
O=C1NCN(c2ccccc2)C12CCN(CC1COc3ccccc3O1)CC2 (stereo not given),cell viability (log2),[17],0.177
same,cell viability (log2),[18],0.0806
same,cell viability (log2),[19],0.104
same,cell viability (log2),[20],0.0692
C/C=C(\C)C(=O)O[C@H]1C[C@@H](OC(C)=O)[C@@]2(C(=O)OC)CO[C@H]3[C@@H](O)[C@@](C)([C@]45O[C@@]4(C)[C@H]4C[C@@H]5O[C@@H]5OC=C[C@@]54O)[C@H]4[C@]1(CO[C@]4(O)C(=O)OC)[C@@H]32,cell viability (log2),[3],0.103
same,cell viability (log2),[4],0.0233
same,cell viability (log2),[9],0.139
same,cell viability (log2),[10],-0.02
Cc1cccc(C)c1NC(=O)CN1CCCC1=O,cell viability (log2),[1],0.119
same,cell viability (log2),[2],-0.000586
same,cell viability (log2),[5],0.107
same,cell viability (log2),[6],0.118
same,cell viability (log2),[7],0.135
same,cell viability (log2),[8],0.0891
same,cell viability (log2),[11],0.156
same,cell viability (log2),[12],0.0751
same,cell viability (log2),[13],0.15
same,cell viability (log2),[14],0.0489
same,cell viability (log2),[15],0.154
same,cell viability (log2),[16],0.0876
O=c1ccc2cc(O[C@@H]3OC(CO)[C@@H](O)C(O)C3O)c(O)cc2o1 (stereo not given in full),cell viability (log2),[3],0.0986
same,cell viability (log2),[4],-0.0879
same,cell viability (log2),[9],0.201
same,cell viability (log2),[10],0.107
CC(C)N(C(=O)SCC(Cl)=C(Cl)Cl)C(C)C,cell viability (log2),[3],0.0806
same,cell viability (log2),[4],0.0889
same,cell viability (log2),[9],-0.00898
same,cell viability (log2),[10],0.0996
